This is an account of results in PubChem BioAssay.

Structures are written as SMILES.

The target of this experiment is Follistatin (Homo sapiens) (UniProt P19883). Put plainly: follistatin binders on small-molecule microarrays, primary screen, biochemical, small-molecule microarray, 635/667 nm fluorescence (AID 1132). Particulars: FST binding, 635 nm fluorescence, higher = more signal.
Chain of Follistatin (Homo sapiens) (P19883 whole entry, looked up): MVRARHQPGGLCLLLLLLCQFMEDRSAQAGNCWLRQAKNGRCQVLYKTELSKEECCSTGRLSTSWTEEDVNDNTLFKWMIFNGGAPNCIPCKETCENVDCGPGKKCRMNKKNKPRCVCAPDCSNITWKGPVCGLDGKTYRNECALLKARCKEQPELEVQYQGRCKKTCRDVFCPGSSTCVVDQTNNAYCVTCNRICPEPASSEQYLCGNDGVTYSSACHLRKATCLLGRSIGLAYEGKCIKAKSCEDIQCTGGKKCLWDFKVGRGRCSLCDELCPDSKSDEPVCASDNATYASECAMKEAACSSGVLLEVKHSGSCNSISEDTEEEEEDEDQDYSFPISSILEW
As for `O=[N+]([O-])c1ccc(C[n+]2ccc3ccc(O)cc3c2)o1`, the composite z-score was 1.04.

Turning to `O=C1O[C@@H](c2ccccc2)[C@@H](c2ccccc2)N2[C@@H](c3ccccc3OCCO)[C@]3(C(=O)Nc4ccc(C#CC5=CCCCC5)cc43)[C@@H](C(=O)O)[C@H]12`, the composite z-score is 1.14.

As to `CCC#CCN(Cc1ccccc1Br)[C@H](/C=C/c1ccccc1)[C@@H](O)Cc1ccccc1`, the composite z-score is -0.886.

`COCCOC(=O)N1C(=O)[C@@]2(c3cc(C#CC4(O)CCCCCC4)ccc31)[C@H](C(=O)N1CCCCCCC1)[C@H]1C(=O)O[C@H](c3ccccc3)[C@H](c3ccccc3)N1[C@@H]2c1ccc(O)cc1`: the composite z-score was determined as 1.48.

`C[N+](C)(C)CCCCNC(=O)[C@@H]1C[C@@H]2C(=O)N3CCC[C@H]3C(=O)N2[C@@H]1c1cccc(OCCO)c1` registered a composite z-score of 1.39.

Compound `C=CCN1C(=O)[C@]2(O[C@H](CCn3cc(CCO)nn3)[C@@H]([Si](C)(C)c3ccc(OC)cc3)[C@@H]2C)c2cc(NC(=O)c3ccc(OC)cc3)ccc21` registered a composite z-score of 1.35.

`CO[C@H]1COC(=O)[C@@H](Cc2ccccc2)NC(=O)[C@@H](C)COC(=O)CC=C[C@@H]1C` had a composite z-score of 1.24.

In the case of `O=C1C2C=CC(C(O)c3ccccc3)N(n3cnnc3)C2C(=O)N1Cc1ccccc1` (stereo unspecified), the composite z-score was 0.438.

`C=C(COC)/C(=C/C[C@@H](OC(=O)c1ccncc1)c1ccc(OCCO)cc1)c1cc(C(=O)OC)ccc1OC`: the composite z-score was found to be 0.59.

Take `O=C1C[C@@](C(=O)NCCN2CCOCC2)(c2ccc([N+](=O)[O-])cc2)[C@@H](c2ccc(CO)cc2)N1C1CCCCC1`: the composite z-score is 1.16.

Regarding `COc1ccc(NN2C(C(O)c3cc(OC)c(OC)c(OC)c3)C=CC3C(=O)N(C4CCCCC4)C(=O)C32)cc1` (stereo unspecified), the composite z-score was found to be 0.412.

As to `C=C(C)[C@@H]1CC=C(C(O)C2C=CC3C(=O)NC(=O)C3N2Nc2ccccn2)CC1` (stereo partly specified), the composite z-score is 1.58.

Consider `O=C1OCCC/C=C\[C@H]2OC34C=CCN(CCN5CCOCC5)C(=O)[C@H]3N(CCCCCO)C(=O)[C@@H]4C12` (stereo partly specified), for which the composite z-score was -0.267.

Compound `NC(=O)NCC#Cc1ccc2c(c1)[C@]1(C(=O)N2)[C@H](C(N)=O)[C@H]2C(=O)O[C@H](c3ccccc3)[C@H](c3ccccc3)N2[C@@H]1c1ccccc1OCCO` registered a composite z-score of 1.23.

In turn, `COc1ccc([Si](C)(C)[C@H]2[C@H](CCO)O[C@@]3(C(=O)N(Cc4ccccc4)c4ccc(N5C(=O)c6cccc7cccc5c67)cc43)[C@@H]2C)cc1` yielded a composite z-score of -0.357.

In the case of `CN(C)c1ccc(C(O)C2C=CC3C(=O)NC(=O)C3N2Nc2ccc(Cl)cc2Cl)cc1` (stereo unspecified), the composite z-score came to 1.16.

The compound `COC(=O)C(CC#Cc1ccc2c(c1)[C@]1(C(=O)N2)[C@H](C(=O)N2CCCCCCC2)[C@H]2C(=O)O[C@H](c3ccccc3)[C@H](c3ccccc3)N2[C@@H]1c1ccc(O)cc1)C(=O)OC` had a composite z-score of -0.408.

On to `C=CCNC(=O)[C@@H]1[C@H]2C(=O)O[C@H](c3ccccc3)[C@H](c3ccccc3)N2[C@H](c2ccc(OCCO)cc2)[C@@]12C(=O)N(C(=O)OCCOC)c1ccc(C#CC3(O)CCCCCC3)cc12`, for which the composite z-score turned out to be 1.18.

The compound `CC(C)[Si]1(C(C)C)O[C@@H](c2ccccc2)c2cc(C3CC3)nc(-c3ccc(Oc4ccccc4)cc3)c21` showed a composite z-score of -0.591.

Consider `[N-]=[N+]=NCc1ccccc1C[C@]1(C(=O)N2CCCCC2)N=C(c2ccc(OCCCO)cc2)O[C@H]1c1ccccc1CN=[N+]=[N-]`, for which the composite z-score is 1.04.

The compound `Cc1ccc(N2C(=O)c3ccccc3[C@@H](C(=O)NCC(F)(F)F)[C@@H]2c2ccc(CO)cc2)nc1` showed a composite z-score of -2.06.

Compound `CC(C)N1CC=CC23O[C@@H]4/C=C\CCCOC(=O)C4[C@H]2C(=O)N(CCO)[C@@H]3C1=O` (stereo partly specified) registered a composite z-score of -0.544.

In turn, `O=C(NCC(F)(F)F)[C@@H]1c2ccccc2C(=O)N(Cc2ccccc2Cl)[C@H]1c1ccc(CO)cc1` yielded a composite z-score of -0.607.

Compound `C=CCNC(=O)[C@H]1[C@@H]2C(=O)O[C@@H](c3ccccc3)[C@@H](c3ccccc3)N2[C@@H](c2ccccc2OCCO)[C@]12C(=O)N(C(=O)OCCOC)c1ccc(C#CCC(C(=O)OC)C(=O)OC)cc12` yielded a composite z-score of 1.24.

The compound `C[C@@H]1C=CCC(=O)OC[C@H]2O[C@@H](C=C[C@@H]2O)[C@H](C)C=CCC(=O)OC[C@H]2O[C@H]1C=C[C@@H]2O` gave a composite z-score of 1.53.

`Cc1ccc(S[C@]2(C(=O)NCCN3CCOCC3)CC(=O)N(C3Cc4ccccc4C3)[C@@H]2c2ccc(CO)cc2I)cc1` had a composite z-score of -1.23.

Take `CC(C)CNC(=O)[C@@]1(C)c2ccccc2C(=O)N(Cc2ccc(OC(F)(F)F)cc2)[C@H]1c1ccc(CO)cc1`: the composite z-score was -0.27.

In turn, `CO[C@H]1COC(=O)CC=C[C@@H](C)COC(=O)[C@@H](C)NC(=O)CC=C[C@@H]1C` came in with a composite z-score of 1.44.

The compound `C=C[C@H](OC)[C@@H](OC(=O)Nc1ccc(SC)cc1)c1ccc(O)c(F)c1` registered a composite z-score of 0.171.

For `[N-]=[N+]=NCc1ccccc1C[C@@]1(C(=O)N2CCOCC2)N=C(c2ccc(OCCCO)cc2)O[C@@H]1c1ccccc1N=[N+]=[N-]`, the composite z-score came out at 1.12.

`[N-]=[N+]=NCc1ccccc1C[C@@]1(C(=O)O)N=C(c2ccc(OCCCO)cc2)O[C@@H]1c1ccccc1N=[N+]=[N-]` yielded a composite z-score of 0.622.

Regarding `CSCC[C@@H]1NC(=O)CC=C[C@@H](C)COC(=O)[C@H](CCSC)NC(=O)CC=C[C@@H](C)COC1=O`, the composite z-score came to 0.129.

The compound `C=C(COC)/C(=C/C[C@@H](OC(C)=O)c1cccc(OCCO)c1)c1cc(C(=O)OC)ccc1OC` came in with a composite z-score of 0.954.

`CCOC(=O)C[C@H]1[C@H](OC(=O)c2cc3ccccc3oc2=O)[C@@H](NC(=O)C2CCCCC2)c2cc(OCCCO)ccc2N1C(=O)c1ccc2ccccc2n1` showed a composite z-score of 1.13.

Compound `C=C(COC)C(=O)CC[C@H](OC(=O)c1ccccc1-c1ccccc1C(=O)O)c1cccc(OCCO)c1` had a composite z-score of 1.56.

As for `C=CC[C@]1(C(=O)OC)N=C(c2ccc(OCCCO)cc2)O[C@H]1c1ccccc1CN=[N+]=[N-]`, the composite z-score was found to be 0.286.
